Assay outcomes (PubChem)
Hits are enriched below; roughly 32% of the tested compounds scored in any of these assays.
PostGolgi ctrl – growth of the yeast control strain, post-Golgi counter-screen; efflux-deficient yeast background strain, growth absorbance A615, 16 h; inhibition, % at 10 µM; 5% of 98,000 active; AID 738
CYP2C9 activ – activators of human CYP2C9. recombinant CYP2C9, luciferin-H conversion, luminescence; stronger effect = higher value; factor 1 = untreated enzyme, 0 = blocked. activation factor at 5 µM. P11712. 1.4% of 96,000 active. AID 1024;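 active = activation factor of 2 or more for CYP2C9 at a 5 µM dose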;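 note: 0 = sulfaphenazole-blocked wells and 1 = vehicle-only wells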
PostGolgi yeast – growth inhibition of a yeast mutant, post-Golgi transport screen. 0.9% of 98,000 active. post-Golgi transport phenotypic cell assay. inhibition, % at 10 µM;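 note: yeast cells grown in 1536-well plates; yeast grown about 18 h at 30C before absorbance read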
CYP2C9 inh – inhibitors of human CYP2C9; CYP2C9 Supersomes, luciferin-H conversion, luminescence; inhibition, % at 5 µM; 20% of 96,000 active;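 active = blocking of liver enzyme CYP2C9 beyond about 50% at 5 µM, limit read from the data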
CYP2C19 inh – blocks human cytochrome P450 2C19; CYP2C19 Supersomes, luciferin-H EGE luminescence, 30 min; 21% of 96,000 active; P33261; inhibition, % at 5 µM;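 active = CYP2C19 inhibition above a set limit at 5 µM in the primary screen, cut at about 50% in these data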;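 note: plate controls were negative control wells for no effect and 2.5 mM tranylcypromine positive control for full effect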
Target sequence (P33261 whole entry, looked up): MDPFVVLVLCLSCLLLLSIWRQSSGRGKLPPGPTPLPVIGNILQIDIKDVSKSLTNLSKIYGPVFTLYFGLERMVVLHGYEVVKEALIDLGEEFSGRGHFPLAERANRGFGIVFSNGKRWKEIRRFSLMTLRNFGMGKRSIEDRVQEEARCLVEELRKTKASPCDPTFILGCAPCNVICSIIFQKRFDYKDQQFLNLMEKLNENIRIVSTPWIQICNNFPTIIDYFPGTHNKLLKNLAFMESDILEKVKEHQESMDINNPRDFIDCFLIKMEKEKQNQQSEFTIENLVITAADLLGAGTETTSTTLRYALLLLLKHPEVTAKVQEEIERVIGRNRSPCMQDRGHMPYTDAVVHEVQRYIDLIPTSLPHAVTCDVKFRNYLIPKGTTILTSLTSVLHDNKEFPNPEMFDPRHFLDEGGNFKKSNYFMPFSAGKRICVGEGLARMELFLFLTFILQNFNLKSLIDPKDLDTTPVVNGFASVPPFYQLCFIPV
CYP2C19 activ – activators of human cytochrome P450 2C19. 96,000 tested, under 10 active. AID 1025. recombinant CYP2C19, luciferin-H EGE luminescence; stronger effect = higher value; 0 = fully inhibited enzyme, 1 = untreated enzyme. activation factor at 5 µM;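 active = activation factor of at least 2 at 5 µM in the primary screen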;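 note: 0 = wells with 2.5 mM tranylcypromine and 1 = vehicle-only wells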
* hit, by the source's call; · = not tested or not shown. Cut-off read from the data, not from the text of the source, unless noted: active = inhibition above about 30%; inactive = the rest.

SMILES	PostGolgi ctrl	CYP2C9 activ	PostGolgi yeast	CYP2C9 inh	CYP2C19 inh	CYP2C19 activ
CSCC[C@H](NC(=O)C1CCN(S(=O)(=O)c2ccc(C)cc2)CC1)C(=O)NCC1CCCO1 (stereo partly drawn)	1.8	0.7	-4.4	25.9	8.4	0.9
CC1CN(S(=O)(=O)c2cccc(-c3csc(-c4ccccc4)n3)c2)CC(C)O1 (stereo not drawn)	14.5	0.4	-6.4	57.5*	20.0	0.8
CCn1cc(Br)c(C(=O)NC(C)c2ccccc2)n1 (stereo not drawn)	27.5	1.5	-10.3	-54.6	32.8	0.7
CCn1c(SCC(=O)Nc2ccccc2C(=O)OC)nnc1-c1cccc(C)c1	9.9	0.3	-0.5	68.0*	98.7*	0
CS(=O)(=O)N(CC(=O)N1CCc2ccccc2C1)Cc1ccccc1	11.8	0.2	-2.6	80.1*	86.3*	0.1
COc1ccc(C2SCC(=O)N2c2c(C)n(C)n(-c3ccccc3)c2=O)cc1OC (stereo not drawn)	-0.6	0.9	7.2	12.3	10.1	0.9
CCOc1ccc(N(CC(=O)Nc2ccccc2C)S(=O)(=O)c2c(C)noc2C)cc1	7.6	0.5	-5.4	48.3	86.7*	0.1
Cc1cc(C)n(S(=O)(=O)c2ccc(Cl)c(Cl)c2Cl)n1	19.1	1.7	14.9	-73.0	68.6*	0.3
Cc1ccc(NC(=O)CCC(=O)c2cccs2)cc1	11.6	0.6	-3.5	41.3	82.3*	0.2
CCOC(=O)N1CCN(C(=O)Nc2ccc3nc(C)c(C)nc3c2)CC1	7.5	0.9	5.0	12.4	16.0	0.8
CCc1nnc(NC(=O)c2ccc(S(=O)(=O)N(CC(C)C)CC(C)C)cc2)o1	-10.4	·	4.8	·	·	·
O=C(NC1CCCCCC1)C1CCN(S(=O)(=O)c2cccc3cccnc23)CC1	5.8	3.9*	-6.0	-287.7	47.3	0.5
Cc1nn(C)cc1/C=N/NC(=S)Nc1ccccc1	9.2	0.6	-3.8	36.7	21.0	0.8
CC1(C)CC(=O)C=C(Nc2ccc(Br)cn2)C1	-11.5	1	1.3	-0.7	15.1	0.8
CC1=CN2CC(O)CN=C2C=C1 (stereo not drawn)	11.0	1.1	1.6	-9.5	-2.4	1
CC1(C(=O)NC2CCCCCC2)CCC(=O)N1Cc1ccc2c(c1)OCO2 (stereo not drawn)	5.1	1	2.6	-4.9	9.3	0.9
Cc1cc(NS(=O)(=O)c2ccc(NC(=O)C(c3ccccc3)c3ccccc3)cc2)no1	0.4	0.4	-5.0	64.5*	12.5	0.9
CCn1c(SCC(=O)Nc2c(C)n(C)n(-c3ccccc3)c2=O)nnc1-c1cccc(C)c1	8.5	1	-2.1	4.6	2.7	1
Cc1ccc(CCNC(=O)C2CCC(=O)N2Cc2cccnc2)cc1 (stereo not drawn)	4.2	0.6	-9.3	39.7	59.4*	0.4
Cc1c(C(=O)OCCOC(C)C)[nH]c2c1C(=O)CC(c1ccco1)C2 (stereo not drawn)	6.5	0.3	-1.7	75.0*	41.3	0.6
O=C(c1cccn2c(=O)c3ccccc3nc12)N1CCN(Cc2ccc3c(c2)OCO3)CC1	14.6	0.2	17.1	75.3*	23.6	0.8
O=C(CSc1nc2ccccc2c(=O)n1-c1cccc(C(F)(F)F)c1)NC1CC1	6.8	0.7	1.2	31.7	51.0*	0.5
O=C(Cc1ccccc1)CC1(O)C(=O)Nc2ccccc21 (stereo not drawn)	13.2	1.3	-5.8	-29.5	12.3	0.9
COc1ccc(/C=N/NS(=O)(=O)c2ccc(C)cc2)cc1OC(=O)c1ccc(C)cc1	11.8	0.1	0.2	88.1*	4.4	1
C=CCn1cnc2c(c1=O)c1nc3ccccc3nc1n2Cc1ccccc1	·	1.1	·	-9.4	0.0	1
SMILES	PostGolgi ctrl	CYP2C9 activ	PostGolgi yeast	CYP2C9 inh	CYP2C19 inh	CYP2C19 activ
O=C(O)c1ccc(COCC(F)(F)C(F)F)o1	13.0	1.1	6.6	-5.7	19.9	0.8
COC(=O)c1sc(S(=O)(=O)N2CCCCC2C(=O)O)c(C(=O)OC)c1C (stereo not drawn)	3.2	1.1	19.9	-14.2	-12.5	1.1
Cc1ccc(S(=O)(=O)NCCCOC(=O)Nc2ccncc2)cc1	-8.9	0	-8.9	99.9*	91.5*	0.1
CCOC(=O)c1cccc(NC(=O)c2cccnc2)c1	11.8	0.9	-8.2	12.2	14.1	0.9
COc1ccc(CN2CCn3ncc(C(=O)Nc4cccc(C)c4)c3C2=O)cc1	-3.5	1	-8.9	2.8	-3.5	1
CN(NC(=O)c1ccc(Cl)cc1)c1cccc(Cl)n1	14.0	1.2	2.6	-21.7	55.5*	0.4
CC(=O)Nc1nonc1-c1nc2ccccc2n1CCC(C)C	29.9	0.7	4.2	25.1	10.7	0.9
CCOC(=O)CSc1nc(Nc2ccc3c(c2)OCO3)c2ccccc2n1	28.7	0	-1.8	98.2*	85.6*	0.1
COc1ccc(NC2CC(=O)N(c3ccccc3)C2=O)cc1 (stereo not drawn)	-1.5	1	4.5	-3.1	54.7*	0.5
CCN(CC(=O)Nc1ccccc1Br)Cc1nc2ccccc2c(=O)[nH]1	3.9	0.5	1.3	49.5	53.7*	0.5
O=C(NCCCN1CCN(c2cccc(Cl)c2)CC1)c1ccc(N2CCCC2=O)cc1	-2.5	0.3	-1.5	66.0*	49.2	0.5
CC12/C(=N/O)C3C4CC5C3/C(=N/O)C1C5C42 (stereo not drawn)	4.3	0.9	-4.0	7.6	9.3	0.9
CCn1ncc(/C=C/C(=O)Nc2c(C)nn(CC)c2C)c1C	2.2	1	-7.6	3.6	-1.7	1
CC(=O)C1=C(c2ccccc2)NC(=O)NC1c1ccccc1OCC#N (stereo not drawn)	1.7	1.1	-4.4	-8.6	-4.9	1
Cn1c(=O)c2c(SCc3ccccn3)nc(C3CC3)nc2n(C)c1=O	20.2	0.8	-5.5	16.7	5.5	0.9
Cc1cnc(C(=O)Nc2ccccc2-c2nnn(CC(=O)NC3CCCC3)n2)cn1	-4.2	0.8	-7.0	24.7	-13.3	1.1
Cc1cccc(C)c1NC(=O)N1CCC(c2nc3ccccc3o2)CC1	9.3	0.9	1.8	14.4	6.3	0.9
CCOc1ccccc1Nc1nnc(Cc2ccccc2Cl)c(=O)[nH]1	-3.2	0.6	11.9	40.3	28.0	0.7
CC(C)C(=O)Nc1ccc(NC(=O)c2cccc(F)c2)cn1	-1.6	1	19.3	-2.2	2.5	1
CC(Oc1ccc(Cl)cc1Cl)C(=O)Nc1ccc2oc(-c3ccncc3)nc2c1 (stereo not drawn)	8.6	0.4	-2.3	61.1*	55.1*	0.4
O=C(COc1ccc(Cl)cc1Br)N1CCN(c2ccccc2)CC1	27.2	1.1	3.7	-11.7	44.6	0.6
COC(=O)c1ccc(CSc2nnc(CNC(=O)COc3ccc(Cl)cc3)o2)o1	17.1	0.3	8.0	67.6*	37.7	0.6
